Screening data: PubChem, National Center for Advancing Translational Sciences (NCATS)
NPC1 prom act: activates the NPC1 promoter | Huh7 NPC1 promoter luciferase reporter, 24 h | Potency, µM (series often up to 9.22 µM), for inactives: at the top dose activation, hits mostly activators | 320,000 compounds, 2.4% hits | AID 485313; further: % of control where 0% means no effect; nearly all actives have a fitted effect of over 60% in size
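Stable NPC1-promoter luciferase Huh7 line; cpd (DMSO) 24 h, 37 °C, 5% CO2; Amplite luciferase reagent 10 min RT; luminescence readout. qHTS format.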
ELG1 genotoxic: induces genotoxicity in HEK293T cells with luciferase-tagged ELG1; HEK293T ELG1-luciferase reporter, luminescence, 16 h; Potency, µM (titrated, usually from 46 µM), for inactives: top-dose activity change, positive = activation, actives largely listed as activators; 330,000 compounds, 1.3% hits; AID 504466; further: % of control where 0% means no effect; nearly all actives have a fitted effect of over 60% in size
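Quantitative HTS format in 1536-well plates. HEK293T ELG1-luciferase reporter cells receive test compound and are incubated 16 hr at 37 °C, 5% CO2; ONE-Glo added, 30 min room temperature, then luminescence read.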
FLuc modulator: inhibits or activates purified firefly luciferase, miR-21 counter-screen. 360,000 compounds, 6.9% hits. purified FLuc, Km substrates, luminescence inhibition. Potency, µM (top dose mostly 57.5 µM), for the others: top-dose activity change, negative = inhibition, usual class: inhibitors. P08659;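 further: plate controls were vehicle for no effect and reference inhibitor for full effect; nearly all actives have a fitted effect of over 55% in size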
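Biochemical qHTS of compounds, final roughly 60 µM downward over six points, against 10 nM purified firefly luciferase using Km concentrations of substrates (10 uM D-luciferin, 10 uM ATP) in Tris acetate pH 7.5 buffer; luminescence output.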
ELG1 DNA repair: blocks ELG1-dependent DNA repair in HEK293T cells; HEK293T ELG1-luciferase reporter, luminescence, 16 h; DNA damage induced by 5-fluorouridine; 330,000 compounds, 2.3% hits; Potency, µM (top dose mostly 46.1 µM), inactives show top-dose activity change, negative = inhibition, most hits filed as inhibitors; further: on the % scale 0 is the no-effect control and ±100 the full control effect; nearly all actives have a fitted effect of over 55% in size
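5-Fluorouridine DNA damage + compound/DMSO, 2,000 cells/well, 16 h, 37 °C/5% CO2. ONE-Glo, 30 min RT, luminescence. Readout = decrease in reporter signal.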
SMN2 splice up: SMN2 splice variant enhancement. Potency, µM (series often up to 46.1 µM), for the others: at the highest dose activity change, positive = activation, most hits filed as activators. AID 1458. HEK293 SMN2-luciferase splicing reporter, luminescence, 30-36 h. 210,000 compounds, 2.8% hits; further: % of control where 0% means no effect; nearly all actives have a fitted effect of over 55% in size
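HEK293 cells carry an SMN2 minigene-luciferase reporter in which exon 7 inclusion puts luciferase in frame. Cells were seeded at 2000 cells/well, attached for 10-12 hours, then exposed to compounds for 30-36 hours at 37C before ONE-Glo luminescence.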
Rab9 prom act: activators of Rab9 promoter | Huh7 Rab9 promoter-luciferase reporter, luminescence, 24 h | Potency, µM (titrated, usually from 9.22 µM), inactives show at the highest dose activation, negative = inhibition, most hits filed as activators | 320,000 compounds, 2.8% hits | AID 485297; further: % of control where 0% means no effect; nearly all actives have a fitted effect of over 60% in size
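Cells were plated at 1500 per well in reduced-serum medium with 10% FBS and left 2 h. Compound in DMSO was then added for 24 h at 37 °C. Reporter signal was read by luminescence after 10 min with luciferase detection reagent.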
ELG1 FLuc counter: luciferase inhibition in cell-free luciferin readout for ELG1 hits; shares compounds with ELG1 DNA repair; cell-free firefly luciferase luminescence counter-screen, ViewLux; Potency, µM (titrated, usually from 46.1 µM), without a hit: top-dose activity change, negative = inhibition, most hits filed as inhibitors; 350 compounds, 3% hits; AID 624247; further: on the % scale 0 is the no-effect control and ±100 the full control effect
ELG1-Luc inh: inhibits ELG1-dependent DNA repair in HEK293T cells, confirmed; Potency, µM (doses to about 46.1 µM), without a hit: at the highest dose activity change, negative = inhibition, most hits filed as inhibitors; HEK293T ELG1-luciferase levels, luminescence; cells co-treated with 5-fluorouridine; shares compounds with ELG1 DNA repair; 670 compounds, 68% hits; AID 624248; further: on the % scale 0 is the no-effect control and ±100 the full control effect; nearly all actives have a fitted effect of over 55% in size
ELG1-Luc MMS: MMS-stimulated human ELG1 repair inhibition, confirmed. shares compounds with ELG1 DNA repair. HEK293T luciferase-tagged ELG1 level, MMS stimulated. Potency, µM (titrated, usually from 46.1 µM), inactives show at the top dose activity change, negative = inhibition, most hits filed as inhibitors. 670 compounds, 53% hits; further: on the % scale 0 is the no-effect control and ±100 the full control effect; nearly all actives have a fitted effect of over 60% in size
ELG1 5FU viab: confirmation of ELG1 repair inhibitors: viability with 5FU. shares compounds with ELG1 DNA repair. cell viability with 5-FU, ELG1-dependent repair. Potency, µM (top dose mostly 46.1 µM), for the others: at the top dose activity change, negative = viability loss, most hits filed as cytotoxic. 670 tested, under 10 active;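 further: ELG1-luc HEK293T cells cotreated with 5-fluorouridine at 10 µM final; viability measured 16 h after compound addition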
ELG1 MMS viab: confirmation of ELG1 repair inhibitors: viability with MMS | shares compounds with ELG1 DNA repair | Cell viability with MMS, ELG1-dependent DNA repair | Potency, µM (titrated, usually from 46.1 µM), inactives show at the top dose activity change, negative = viability loss, hits mostly cytotoxic | 670 compounds, 33% hits | AID 624251;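 further: ELG1-luc HEK293T cells co-treated with 10 µM MMS; viability read 16 h after compound addition; on the % scale 0 is the no-effect control and ±100 the full control effect; nearly all actives have a fitted effect of over 60% in size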
Cell viab unstim: affects unstimulated cell viability, ELG1 hit counter-screen. shares compounds with ELG1 DNA repair. cell viability counter-screen, unstimulated, luminescence. Potency, µM (doses to about 45.9 µM), inactives show at the top dose activity change, negative = loss of viability, hits mostly cytotoxic. 900 compounds, 8% hits;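 further: compound exposure lasted 16 hours before reading; on the % scale 0 is the no-effect control and ±100 the full control effect; nearly all actives have a fitted effect of over 55% in size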
FLuc enzyme: firefly luciferase inhibition counter-screen. purified firefly luciferase, luminescence counter-screen. 350 compounds, 10% hits. shares compounds with ELG1 DNA repair. Potency, µM (titrated, usually from 57.5 µM), for inactives: at the highest dose activity, negative = inhibition, usual class: inhibitors. AID 624253; further: on the % scale 0 is the no-effect control and ±100 the full control effect
The depositor's hits bear a star; ? = inconclusive; . = no result given. Hits are enriched below; roughly 9.3% of the tested compounds scored in any of these assays. The call rests on the fitted dose curve; in most records, active means well fitted curve in the direction sought with a large enough effect; inconclusive means small, poorly fitted or top-dose-only effect, or another doubt; inactive means no such curve, though single readings can be large; an effect the other way counts as inactive or inconclusive. Potency means the concentration at half of the fitted maximal effect.

SMILES	NPC1 prom act	ELG1 genotoxic	FLuc modulator	ELG1 DNA repair	SMN2 splice up	Rab9 prom act	ELG1 FLuc counter	Cell viab unstim	FLuc enzyme	others
COc1cccc([C@@H]2Oc3ccc(Br)cc3C[C@H]2OC(=O)NS(=O)(=O)c2ccc(F)cc2)c1	.	.	.	.	-9%	.	.	.	.
COc1ccc(S(=O)(=O)N2CCCCC2)cc1NC(=O)c1[nH]c(C)c(C(C)=O)c1C	.	12µM*	.	?	.	.	.	-19%	.
CC1CC(c2ccccc2)=Nc2ccccc2N1 (stereo unspecified)	19%	11%	?	?	.	?	.	.	.
COc1cc(-c2cc(C(F)(F)F)n3ncc(C(=O)O)c3n2)cc(OC)c1OC	0%	3%	5%	4.1µM*	10%	2%	.	12%	.	ELG1-Luc inh=7.1µM*;ELG1-Luc MMS=10%;ELG1 5FU viab=?;ELG1 MMS viab=?
COC(=O)c1[nH]c2ccc(C)cc2c1NC(=O)C(C)N1CCN(C2CCCCC2)CC1 (stereo unspecified)	-3%	-1%	3%	-15%	17%	4%	-6%	?	5%	ELG1-Luc inh=1.1µM*;ELG1-Luc MMS=?;ELG1 5FU viab=8%;ELG1 MMS viab=8%
CN1C(=O)/C(=C\c2cc(N=Nc3ccccc3)ccc2O)SC1=S	-1%	-13%	?	5%	-35%	11%	.	.	.
Cc1cc(C)c(Cc2c(C)nc3c(C(=O)NCc4ccco4)cnn3c2C)c(C)c1	-11%	-7%	1%	7.3µM*	-64%	-14%	-13%	?	6%	ELG1-Luc inh=?;ELG1-Luc MMS=7.1µM*;ELG1 5FU viab=-3%;ELG1 MMS viab=7.9µM*
O=C(O)COCC(=O)N1CCCN(c2nccc(C(F)(F)F)n2)CC1	0%	1%	-1%	0%	.	-1%	.	.	.
CCn1cc(C(=O)NCc2ccncc2)c(=O)c2cc(F)c(N3CCN(C(=O)c4ccco4)CC3)cc21	-2%	-8%	-4%	?	.	-10%	.	.	.
O=C(Nc1ccc(F)cc1)N(CCCN1CCOCC1)Cc1cc2cc3c(cc2[nH]c1=O)OCO3	-4%	15%	3%	-9%	-35%	1%	34%	?	-9%	ELG1-Luc inh=?;ELG1-Luc MMS=21%;ELG1 5FU viab=9%;ELG1 MMS viab=-8%
O=C(CSc1nnc(Cc2ccccc2)o1)Nc1ccc(Br)cn1	-2%	1%	6%	18%	15%	5%	18%	10%	5%
CC(NC(=O)c1ccccc1NC(=O)CN1CCN(c2ccccc2O)CC1)c1ccccc1 (stereo unspecified)	-3%	-8%	3%	2.3µM*	.	2%	.	-18%	.	ELG1-Luc inh=5.6µM*;ELG1-Luc MMS=?;ELG1 5FU viab=?;ELG1 MMS viab=?
Oc1ccccc1-c1cc(-c2ccccc2)n[nH]1	.	?	.	?	.	.	.	-2%	.
Cc1ccc(NC(=O)c2noc(C(C)C)c2[N+](=O)[O-])cc1	4%	6%	?	-9%	-12%	11%	.	.	.
CN(C(=O)CN1C(=O)c2ccccc2S1(=O)=O)C1CCCCC1	.	?	.	?	.	.	.	-2%	.
COc1cc(OC)c2c(-c3cccc(-c4ccc(C#N)cc4)c3)cc(=O)oc2c1	.	-1%	.	4.6µM*	.	.	.	?	.	ELG1-Luc inh=?;ELG1-Luc MMS=7.9µM*;ELG1 5FU viab=?;ELG1 MMS viab=7.1µM*
COc1ccc(CN2CCNC(=O)C2CC(=O)NC2CCCCCCC2)cc1C (stereo unspecified)	0%	4%	2%	15%	.	3%	.	.	.
O=C(Nc1ccncc1)c1ccc(Cl)c(S(=O)(=O)N2CCCC2)c1	-13%	-4%	-8%	-15%	.	-19%	.	.	.
Cc1ccccc1-n1c(SCC(=O)c2c(N)n(C)c(=O)n(C)c2=O)nc2sc3c(c2c1=O)CCCC3	-7%	0%	3%	1.6µM*	-7%	-6%	-7%	-16%	-2%	ELG1-Luc inh=2.5µM*;ELG1-Luc MMS=-17%;ELG1 5FU viab=?;ELG1 MMS viab=-1%
Fc1ccccc1-c1csc(=Nc2cccnc2)n1CC1CCCO1 (stereo unspecified)	1%	-2%	-10%	?	-77%	-3%	-12%	?	-15%	ELG1-Luc inh=?;ELG1-Luc MMS=22µM*;ELG1 5FU viab=9%;ELG1 MMS viab=16µM*
COC(=O)[C@@]1(Cc2ccc(OC)cc2)[C@H]2c3cc(C(=O)N4CCCC4)n(CCF)c3C[C@H]2CN1C(=O)c1ccccc1	.	.	.	.	-7%	.	.	.	.
O=C(Nc1cccc([N+](=O)[O-])c1)C1C2CCCCC21 (stereo unspecified)	2%	0%	-9%	16%	.	15%	.	.	.
O=C(CSc1nccn1Cc1ccco1)Nc1cccc(F)c1	17%	9%	-4%	11%	.	26%	.	.	.
C=CCCc1ccc(C#N)c(SCc2c(C(=O)OCC)c3cc(OC(C)=O)c(Br)cc3n2C)n1	-32%	1%	1%	2.3µM*	30%	-30%	10%	?	3%	ELG1-Luc inh=?;ELG1-Luc MMS=2.8µM*;ELG1 5FU viab=3%;ELG1 MMS viab=4µM*
O=C(NCCc1ccc(OC(F)F)cc1)C1CC(=O)N(c2ccc3c(c2)OCCO3)C1 (stereo unspecified)	0%	-1%	5%	-10%	.	-3%	.	.	.
Cc1ccc(-c2[nH]ncc2/C=N/n2c(COc3ccccc3)nc3ccccc3c2=O)cc1	1%	-13%	-1%	5.2µM*	-9%	-9%	-11%	16µM*	?	ELG1-Luc inh=3.2µM*;ELG1-Luc MMS=20µM*;ELG1 5FU viab=?;ELG1 MMS viab=28µM*
N#Cc1cc([N+](=O)[O-])ccc1NC(=O)CSc1n[nH]c(=O)n1C1CC1	-8%	-2%	5%	?	.	-1%	.	.	.
CCOc1ccccc1-c1noc(CCCC(=O)NC2CCCCC2)n1	3%	0%	-1%	-1%	.	7%	.	.	.
CCN(CC)CCCNC(=O)c1cc(-c2ccc(Cl)cc2)on1	15%	2%	2%	-8%	-10%	6%	.	.	.
Nc1sc(-c2ccccc2)cc1C(=O)O	14%	26%	-20%	?	-3%	9%	.	.	.
